# Assay results taken from PubChem BioAssay.
# Records with an inconclusive call do not appear. Activity calls are given as the source filed them. Cut-off read from the data, not from the text of the source, unless noted: active = inhibition above about 80%; inactive = the rest.
# Key:
# [1] = growth inhibition of DIPG cells – cell-based, MIPE5.0 library, qHTS (AID 1347068; cut-off not given, nearly all actives have IC50 up to about 30 µM); settings: SU-DIPG-XXV viability
# [2] = viability loss with induced miR-34 in A549 – imaging, A549 dox-inducible miR-34, nuclei and caspase counts, primary screen (AID 1347080;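 active = compounds whose cell count with miR-34 switched on is under 0.7 times the count with it off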); settings: A549 miR-34 inducible, Hoechst nuclei count, 48 h
# [3] = MELAS cybrid and Rieske KO viability enhancers – cell-based, MELAS cybrids, Rieske KO mouse fibroblasts, CellTiter-Glo, primary screen (AID 1508586;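 active = mean z-score across replicates of 1.96 or higher in either the MELAS or the Rieske mutant cell line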;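 note: z relative to plate mean and SD of compound and empty wells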); settings: low glucose
# [4] = growth inhibition, single agent or in combination, cell-based, chromothripsis tumors, cisplatin or BGB combos (AID 1671449); settings: LFS_MB_P medulloblastoma cells;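 note: cells exposed for 96 hours; 0% = vehicle DMSO and 100% = killing by high DMSO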
# [5] = growth inhibition, single agent and combos, cell-based, chromothripsis tumors, cisplatin or BGB combos (AID 1671450); settings: HDN33 neuroblastoma cells, stronger effect = higher value;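 note: cells exposed to compound for four days; 0% = vehicle DMSO and 100% = cell killing by high DMSO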
# [6] = growth inhibition, single agents and combos, ICB984, cell-based, cisplatin or BGB combos, synergistic combos for chromothripsis tumors (AID 1671451; call rule not given here;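 note: cells exposed for 96 hours before readout; 0% = vehicle DMSO and 100% = killing by high DMSO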); settings: ICB984 medulloblastoma cells, drug combinations, stronger effect = higher value
# [7] = growth inhibition, single agents and combos, LFS_MB_1R, cell-based, cisplatin or BGB combos, synergistic combos for chromothripsis tumors (AID 1671452); settings: LFS_MB_1R medulloblastoma cells, stronger effect = higher value;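 note: cells exposed for 96 hours before readout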
# [8] = growth inhibition, single agents and combos, HTB85, cell-based, BGB or cisplatin IC20 combos, synergistic combos for chromothripsis tumors (AID 1671453); settings: HTB85 osteosarcoma cells, drug combinations, stronger effect = higher value;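 note: cells exposed for 96 hours before readout; 0% = vehicle DMSO and 100% = high DMSO killing control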
# [9] = growth inhibition, single agents and combos, CRL2098, cell-based, BGB or cisplatin IC20 combos, synergistic combos for chromothripsis tumors (AID 1671454); settings: CRL2098 osteosarcoma cells, drug combinations, stronger effect = higher value;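 note: cells exposed for 96 h before readout; 0% = vehicle DMSO and 100% = killing by high DMSO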
# [10] = growth inhibition, single agents and combos, HD-MB03, cell-based, BGB or cisplatin IC20 combos, synergistic combos for chromothripsis tumors (AID 1671455; in the data active = inhibition above about 83%;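 note: 0% = vehicle DMSO and 100% = high DMSO as cytotoxic control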); settings: HD-MB03 medulloblastoma cells, stronger effect = higher value
# [11] = growth inhibition, single agents and combos, UWB1.289, cell-based, BGB or cisplatin combos, synergistic combos for chromothripsis tumors (AID 1671456); settings: UWB1.289 ovarian carcinoma cells, stronger effect = higher value;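 note: cells exposed to compound for four days; 0% = vehicle DMSO and 100% = killing by high DMSO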
# [12] = growth inhibition, single agents and combos, LFS_MB_2R, cell-based, cisplatin combos, synergistic combos for chromothripsis tumors (AID 1671457); settings: LFS_MB_2R medulloblastoma cells, stronger effect = higher value;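 note: cells exposed to compound for four days before readout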
# [13] = growth inhibition, MDA-MB-436, cell-based, BGB or cisplatin combos, synergistic combos for chromothripsis tumors (AID 1671458; call rule not given here;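 note: cells exposed for 96 hours; 0% = vehicle DMSO and 100% = killing by high DMSO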); settings: MDA-MB-436 breast carcinoma growth inhibition, drug combinations, stronger effect = higher value
# [14] = UWB1.289_BRCA1 ovarian cancer growth, cell-based, BGB or cisplatin combinations (AID 1671459); settings: UWB1.289 BRCA1 ovarian carcinoma, drug combinations, stronger effect = higher value
# [15] = drug combination toxicity in non-malignant astrocytes – cell-based, BGB or cisplatin IC20 combos, cytotoxicity control for chromothriptic childhood tumor combination screen (AID 1671460); settings: Human astrocytes, viability inhibition, drug combinations, at 0.5 µM, stronger effect = higher value;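 note: cells exposed to compounds for 96 hours before viability readout; 0% = vehicle and 100% = killing control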
# [16] = BT084 cell growth, single and combined drugs, ICGC_MB145, cisplatin and BGB IC40 combos (AID 1671461); settings: BT084 medulloblastoma cells, drug combinations, stronger effect = higher value;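 note: cells exposed to drugs for 96 hours; 0% = vehicle DMSO and 100% = high DMSO full killing control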
# [17] = RCMB18 cell growth, single agent and combined, cisplatin and BGB IC40 combos (AID 1671462); settings: RCMB18 medulloblastoma cells, stronger effect = higher value;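 note: cells exposed to compound for four days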
# [18] = CRL1545 cell growth, single agent and combined, cisplatin and BGB IC20 combos (AID 1671464); settings: CRL1545 osteosarcoma cells, stronger effect = higher value;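 note: cells exposed to compound for 96 hours before readout; 0% = vehicle DMSO and 100% = high DMSO killing control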
# [19] = stronger effect = lower value, cell number ratio, induced over uninduced
# [20] = measured here: relative caspase fold change +Dox/-Dox
# [21] = measured here: total cells with miR-34 induction, stronger effect = lower value
# [22] = measured here: total cells without miR-34 induction
# [23] = measured here: combination with BGB IC40, at 0.05 µM
# [24] = measured here: with BGB IC20 combination, at 0.5 µM
# [25] = measured here: with cisplatin IC20 combination, at 0.5 µM
# [26] = measured here: combination with cisplatin, at 0.5 µM
# [27] = measured here: combination with cisplatin, at 5 µM
smiles,measurement,setting,value
C/C=C(/C)C(=O)O[C@H]1C(C)=CC23C(=O)C(C=C(CO)[C@@H](O)[C@]12O)[C@H]1[C@@H](C[C@H]3C)C1(C)C (stereo partly specified),outcome,[1],inactive
COc1ccc(-c2cnc3c(-c4cccc5ncccc45)cnn3c2)cc1,outcome,[1],inactive
same,fold change,[2]; [19],0.802 (inactive)
same,fold change,[2]; [20],0.646
same,cell count,[2]; [21],4530
same,cell count,[2]; [22],5640
same,z-score,"[3]; MELAS cybrid survival, CellTiter-Glo 48 h, stronger effect = higher value",-0.0268 (inactive)
same,z-score,"[3]; Rieske KO mouse fibroblast survival, CellTiter-Glo 72 h",-0.688
CC[C@@H]1[C@H](F)C(=O)N[C@@H]1COc1nccc2cc(C(N)=O)c(OC)cc12,outcome,[1],inactive
CCCCC[C@H](O)/C=C/[C@H]1[C@H](O)CC(=O)[C@@H]1C/C=C/CCCC(=O)O,fold change,[2]; [19],0.972 (inactive)
same,fold change,[2]; [20],1.22
same,cell count,[2]; [21],5510
same,cell count,[2]; [22],5670
CCCc1cc(C(=O)c2ccc(-c3ccccc3)cc2)ccc1OCCCN1CCCc2c(OC(C)(C)C(=O)O)cccc21,fold change,[2]; [19],0.856 (inactive)
same,fold change,[2]; [20],1.42
same,cell count,[2]; [21],5600
same,cell count,[2]; [22],6540
C[C@H](NC(=O)[C@H]1NCC[C@@H]1O)c1ccc(-c2noc(CCC3CCCC3)n2)cc1,outcome,[1],inactive
CCCCC[C@@H](O)/C=C/[C@H]1C(=O)C[C@H](O)[C@@H]1C/C=C\CCCC(=O)O,fold change,[2]; [19],0.996 (inactive)
same,fold change,[2]; [20],1.65
same,cell count,[2]; [21],6010
same,cell count,[2]; [22],6040
CCCCC[C@@H](O)/C=C/[C@H]1C[C@H]2C[C@@H]([C@@H]1C/C=C\CCCC(=O)O)C2(C)C,fold change,[2]; [19],0.917 (inactive)
same,fold change,[2]; [20],0.452
same,cell count,[2]; [21],5480
same,cell count,[2]; [22],5970
CC#CC(=O)N1CC[C@@H](n2c(=O)n(-c3ccc(Oc4ccccc4)cc3)c3c(N)ncnc32)C1,outcome,[1],inactive
NCCOc1cc(C(=O)Nc2cc(OCCN)c3ccccc3n2)nc(C(=O)Nc2cc(OCCN)c3ccccc3n2)c1,outcome,[1],inactive
same,inhibition,"[4]; at 0.5 µM, stronger effect = higher value",2.22% (inactive)
same,inhibition,"[4]; measured here: combination with BGB IC20, at 0.005 µM",-38.8%
same,inhibition,"[4]; measured here: combination with BGB IC40, at 0.005 µM",62.7%
same,inhibition,[4]; [23],-24.9%
same,inhibition,"[4]; measured here: combination with cisplatin, at 0.5 µM, stronger effect = higher value",12.8%
same,inhibition,"[4]; measured here: combination with cisplatin, at 5 µM, stronger effect = higher value",-64.9%
same,inhibition,"[5]; BGB combo, at 5 µM",-54.1%
same,inhibition,[5]; at 0.5 µM,-9.7% (inactive)
same,inhibition,"[5]; cisplatin combo, at 5 µM",-17.5%
same,inhibition,[5]; [24],-37.5%
same,inhibition,[5]; [25],8.64%
same,inhibition,"[5]; single agent, at 5 µM",-33.3%
same,inhibition,"[6]; BGB IC20 combo, at 0.005 µM",-1.03%
same,inhibition,"[6]; BGB IC40 combo, at 0.005 µM",-1.14%
same,inhibition,"[6]; BGB IC40 combo, at 0.05 µM",41.5%
same,inhibition,[6]; at 0.5 µM,-7.14% (inactive)
same,inhibition,"[6]; cisplatin combo, at 0.05 µM",38.8%
same,inhibition,"[6]; cisplatin combo, at 0.5 µM",5%
same,inhibition,"[6]; cisplatin combo, at 5 µM",-7.59%
same,inhibition,"[6]; measured here: 5 uM single agent, at 5 µM",-6.04%
same,inhibition,[7]; at 0.5 µM,-45.4% (inactive)
same,inhibition,[7]; [23],-42.8%
same,inhibition,[7]; [26],-52.8%
same,inhibition,[7]; [27],-9.07%
same,inhibition,[8]; at 0.5 µM,-5.41% (inactive)
same,inhibition,"[8]; measured here: with BGB IC20, at 0.5 µM",16.9%
same,inhibition,"[8]; measured here: with BGB IC20, at 5 µM",14.7%
same,inhibition,"[8]; measured here: with cisplatin IC20, at 0.5 µM",-18.6%
same,inhibition,"[8]; measured here: with cisplatin IC20, at 5 µM",11.6%
same,inhibition,"[8]; single agent, at 5 µM",-2.66%
same,inhibition,[9]; at 0.5 µM,-35.9% (inactive)
same,inhibition,"[9]; measured here: combination with BGB at IC20, at 0.5 µM",-36.6%
same,inhibition,"[9]; measured here: combination with cisplatin at IC20, at 0.5 µM",-37.8%
same,inhibition,[10]; at 0.5 µM,-13.1% (inactive)
same,inhibition,"[10]; measured here: combo with BGB at IC20, at 0.5 µM",-12.1%
same,inhibition,"[10]; measured here: combo with cisplatin at IC20, at 0.5 µM",-20.4%
same,inhibition,[11]; at 0.5 µM,-1.71% (inactive)
same,inhibition,"[11]; measured here: inhibition with BGB combination, at 0.05 µM",-20.7%
same,inhibition,"[11]; measured here: inhibition with cisplatin combination, at 0.05 µM",-14.5%
same,inhibition,[12]; at 0.5 µM,-18.8% (inactive)
same,inhibition,[12]; [26],-2.5%
same,inhibition,[12]; [27],-13.9%
same,inhibition,[13]; at 0.5 µM,0.88% (inactive)
same,inhibition,"[13]; measured here: BGB combination, at 0.5 µM",5.33%
same,inhibition,"[13]; measured here: BGB combination, at 5 µM",54.3%
same,inhibition,"[13]; measured here: cisplatin combination, at 0.5 µM",-17.7%
same,inhibition,"[13]; measured here: cisplatin combination, at 5 µM",63.8%
same,inhibition,"[14]; BGB combination, concentration series, at 5 µM",15.3%
same,inhibition,[14]; at 0.5 µM,-6.49% (inactive)
same,inhibition,"[14]; cisplatin combination, concentration series, at 5 µM",19.1%
same,inhibition,[15],5.8% (inactive)
same,inhibition,[15]; measured here: combo with BGB IC20,5.26%
same,inhibition,[15]; measured here: combo with cisplatin IC20,9.36%
same,inhibition,[16]; at 0.5 µM,-11.2% (inactive)
same,inhibition,"[16]; cisplatin combination, at 0.5 µM",-3.81%
same,inhibition,"[16]; cisplatin combination, at 5 µM",-140%
same,inhibition,"[16]; measured here: BGB IC40 combination 0.05 uM, at 0.05 µM",-28.5%
same,inhibition,"[16]; single agent, at 5 µM",-22.2%
same,inhibition,[17]; at 0.5 µM,-16.6% (inactive)
same,inhibition,"[17]; cisplatin combo, at 5 µM",-19.4%
same,inhibition,"[17]; measured here: BGB IC40 combination, at 0.05 µM",-9.5%
same,inhibition,[17]; [26],-38.3%
same,inhibition,"[17]; single agent, at 5 µM",-10.4%
same,inhibition,[18]; at 0.5 µM,11.6% (inactive)
same,inhibition,[18]; [24],-1.76%
same,inhibition,[18]; [25],17%
same,inhibition,"[18]; single agent, at 0.05 µM",-15.4%
same,inhibition,"[18]; single agent, at 5 µM",55%
